Assay [1] can be described thus: qHTS assay to identify small molecule agonists of the constitutive androstane receptor (CAR) signaling pathway - cell viability counter screen (AID 1224836). Further: nearly all actives have a fitted effect of over 45% in size. Further: potency means the concentration at half of the fitted maximal effect. An outline of the steps:
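Counter screen multiplexed with the CAR reporter readout: HepG2 cells co-transfected with hCAR and the CYP2B6-2.2kb construct receive a 15-concentration compound series and 0.75 uM PK11195 (final), then CellTiter-Fluor fluorescence is read after 23 h.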
For orientation: Quantitative high-throughput screening tests each substance at several concentrations.

Assay [2] is described as follows: qHTS assay to identify small molecule antagonists of the constitutive androstane receptor (CAR) signaling pathway - cell viability counter screen (AID 1224837). Further: nearly all actives have a fitted effect of over 45% in size. Further: potency means the concentration at half of the fitted maximal effect. In short, it runs like this: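 In quantitative HTS format, compounds at 15 concentrations were applied to HepG2 cells double-transfected with hCAR and CYP2B6-2.2kb under 50 nM CITCO stimulation; live-cell protease activity was read after 23 hr via CellTiter-Fluor.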

For assay [3], the target named is Nuclear receptor subfamily 1 group I member 3 (Homo sapiens) (UniProt Q14994). Nature of the assay: qHTS assay to identify small molecule antagonists of the constitutive androstane receptor (CAR) signaling pathway (AID 1224838). Further: nearly all actives have a fitted effect of over 40% in size. Further: potency means the concentration at half of the fitted maximal effect. In short, it runs like this:
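CITCO-stimulated (50 nM final) HepG2 cells stably transfected with hCAR and CYP2B6-2.2kb luciferase were exposed to compounds at 15 concentrations for 24 h at 37 C/5% CO2. A luciferase reagent was added and luminescence recorded after 30 min.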

The target is the same in assay [4]. Nature of the assay: qHTS assay to identify small molecule agonists of the constitutive androstane receptor (CAR) signaling pathway (AID 1224839). Further: nearly all actives have a fitted effect of over 15% in size. Further: potency means the concentration at half of the fitted maximal effect. In short, it runs like this: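 A 15-concentration quantitative screen uses HepG2 cells co-transfected stably with human CAR and CYP2B6-2.2kb reporter. Treatment lasts 24 h with 0.75 uM PK11195 final present; ONE-Glo luminescence is the signal.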

The nature of assay [5]: qHTS assay to identify small molecule antagonists of the estrogen related receptor signaling pathway with the pleiotropic PPARgamma coactivator (PGC) from Tox21 10K library - cell viability counter screen (AID 1224840; active means well fitted cell-killing curve with a large enough effect in the repeat runs, not every such curve was filed as active; further: nearly all actives have a fitted effect of over 40% in size; further: potency means the concentration at half of the fitted maximal effect). An outline of the steps:
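Viability counter screen, PGC/ERR cells: 17.5 h compound exposure at 37 C, CellTiter-Fluor fluorescence endpoint.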

Assay [6] is described as follows: qHTS assay to identify small molecule antagonists of the estrogen related receptor signaling pathway with the pleiotropic PPARgamma coactivator (PGC) from Tox21 10K library (AID 1224841; call rule not given here; further: actives are mostly falling curves and most rising ones were filed inactive; nearly all actives have a fitted effect of over 50% in size). An outline of the steps: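 In the PGC/ERR line, DMSO solutions of test chemicals are pin-delivered to 2,000 cells/well six hours after dispensing. Following eighteen hours' incubation, One-Glo reagent is added and luminescence recorded.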

Assay [7] in a line: qHTS assay to identify small molecule agonists of the estrogen related receptor signaling pathway with the pleiotropic PPARgamma coactivator (PGC) from Tox21 10K library (AID 1224842). Further: nearly all actives have a fitted effect of over 15% in size. In short, it runs like this: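 Luminescence from One-Glo (30 min, room temperature) measured after PGC/ERR cells had 18 h at 37 C with pinned compound (23 nL in DMSO). Cells had been seeded at 2,000 per well and pre-incubated 6 h.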

Assay [8] deals with Thyrotropin receptor (Homo sapiens) (UniProt P16473). As to the kind of experiment: qHTS assay to identify small molecule agonists of the thyroid stimulating hormone receptor (TSHR) signaling pathway (AID 1224843; calls by dose curve; further: nearly all actives have a fitted effect of over 45% in size). In short, it runs like this: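 A cell-based cAMP HTRF format was run in TSHR-transfected HEK293 cells, 800 per well. Treatment: 30 min, room temperature. Detection: 1 h with labelled cAMP and anti-cAMP cryptate. Concentration-response over 15 points, three replicates.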
Chain of Thyrotropin receptor (Homo sapiens) (P16473 whole entry, looked up): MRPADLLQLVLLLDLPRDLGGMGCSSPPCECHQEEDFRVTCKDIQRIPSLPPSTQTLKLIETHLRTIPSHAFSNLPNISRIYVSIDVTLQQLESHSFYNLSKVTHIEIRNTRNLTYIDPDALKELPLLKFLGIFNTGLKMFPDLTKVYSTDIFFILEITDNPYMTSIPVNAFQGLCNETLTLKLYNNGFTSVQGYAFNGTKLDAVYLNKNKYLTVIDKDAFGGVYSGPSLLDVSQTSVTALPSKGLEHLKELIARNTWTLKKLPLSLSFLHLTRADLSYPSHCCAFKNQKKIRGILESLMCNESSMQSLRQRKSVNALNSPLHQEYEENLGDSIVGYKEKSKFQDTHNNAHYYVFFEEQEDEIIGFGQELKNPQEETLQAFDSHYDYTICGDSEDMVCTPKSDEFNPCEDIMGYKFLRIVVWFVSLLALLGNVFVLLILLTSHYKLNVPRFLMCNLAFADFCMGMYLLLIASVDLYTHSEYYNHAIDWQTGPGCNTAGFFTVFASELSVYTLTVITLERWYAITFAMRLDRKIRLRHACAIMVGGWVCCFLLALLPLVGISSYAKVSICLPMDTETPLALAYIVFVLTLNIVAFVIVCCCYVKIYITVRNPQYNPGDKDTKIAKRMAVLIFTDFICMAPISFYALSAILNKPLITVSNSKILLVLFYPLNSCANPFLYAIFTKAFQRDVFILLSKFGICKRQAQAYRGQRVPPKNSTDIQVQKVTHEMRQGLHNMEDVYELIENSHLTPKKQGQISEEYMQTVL

Assay [9] in a line: qHTS assay to identify small molecule agonists of the hypoxia (HIF-1) signaling pathway - cell viability counter screen (AID 1224844; calls by dose curve; further: nearly all actives have a fitted effect of over 50% in size). In short, it runs like this: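 Same wells as the HIF-1 reporter screen; ME-180 cells carrying HRE-bla, 17 hr treatment at 37C; CellTiter-Glo luminescence read after 30 min at room temperature.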
A short description of assay [10]: qHTS assay to identify small molecule agonists of H2AX (AID 1224845; active means well fitted activation curve with a large enough effect in the signal ratio in the repeat runs, not every such curve was filed as active; the % refers to the signal ratio; further: potency means the concentration at half of the fitted maximal effect). An outline of the steps:
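Phospho-H2AX Ser139 measured by HTRF (ex 320 nm; em 665 and 620 nm) after 24 hr antibody incubation. Compounds, 15 concentrations, 0.76% DMSO, were applied to CHO-K1 cells for 3hr at 37C before lysis.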

Assay [11] can be described thus: qHTS assay to identify small molecule agonists of the hypoxia (HIF-1) signaling pathway (AID 1224846; active means well fitted activation curve with a large enough effect in the signal ratio in the repeat runs, not every such curve was filed as active; the % refers to the signal ratio). In short, it runs like this: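 In ME-180 cells bearing an HRE-bla construct, 17 h treatment with DMSO-dissolved compounds at 37C was followed by CCF4-AM loading to quantify reporter induction.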
Assay [12] in a line: qHTS assay to identify small molecule agonists of H2AX - cell viability counter screen (AID 1224847; calls by dose curve; further: top concentration of the series differs between compounds; nearly all actives have a fitted effect of over 30% in size). An outline of the steps:
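We seed wild-type CHO-K1 cells overnight, treat them for 3 hr at 37C with compounds in 15-concentration series, and quantify remaining viability by CellTiter-Glo luminescence.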

Assay [13] is described as follows: qHTS assay to identify small molecule antagonists of the estrogen related receptor (ERR) signaling pathway from Tox21 library (AID 1224848). Further: nearly all actives have a fitted effect of over 50% in size. In short, it runs like this:
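ERR cell line, 2,000 cells/well. 6 h settle, then compound (DMSO) added; 18 h at 37 C; ONE-Glo luminescence after 30 min RT.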

A short description of assay [14]: qHTS assay to identify small molecule agonists of the estrogen related receptor (ERR) signaling pathway from Tox21 library (AID 1224849; calls by dose curve; further: nearly all actives have a fitted effect of over 15% in size). The note with it: ERR reporter cell line, ONE-Glo luciferase, 18 h. In short, it runs like this: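 Reporter cells (ERR, NTP source) treated with Tox21 10K compounds 18 h, 37 C. Readout: ONE-Glo luminescence, 30 min RT.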
Assay [15] in a line: qHTS RealTime-Glo MT Cell Viability Assay in HepG2 cells - 24 hour (AID 1224867). Further: nearly all actives have a fitted effect of over 50% in size. Further: potency means the concentration at half of the fitted maximal effect. An outline of the steps: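 Tox21 10K library screened in qHTS format on HepG2 cells carrying RealTime-Glo reagents. Compounds were added after a 5 h preincubation, and the luminescent signal from continuous culture was measured repeatedly during 40 h treatment.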
Assay [16] in a line: qHTS RealTime-Glo MT Cell Viability Assay in HEK293 cells - 32 hour (AID 1224868). Further: nearly all actives have a fitted effect of over 50% in size. Further: potency means the concentration at half of the fitted maximal effect. In short, it runs like this: (§1)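 Luminescence generated by NanoLuc from substrate produced by living HEK293 cells served as the viability signal. Each value reflects the reading at its stated time point during continuous 40 h compound exposure at 37 C.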
Assay [17] in a line: A CellTox Green Cytotoxicity Assay to monitor cytotoxicity in HEK293 cells - 0 hour (AID 1224869). Further: nearly all actives have a fitted effect of over 50% in size. An outline of the steps: (§2)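 Homogeneous no-lysis format: HEK293 cell suspension mixed with CellTox Green reagent, seeded, incubated 5 h at 37 C/5% CO2, then dosed by pintool with compound in DMSO.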
Assay [18] in a line: qHTS RealTime-Glo MT Cell Viability Assay in HepG2 cells - 40 hour (AID 1224870). Further: nearly all actives have a fitted effect of over 50% in size. An outline of the steps: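 Real-time viability: cells seeded at 600 per well together with NanoLuc and cell-permeant prosubstrate, compounds added after 5 h incubation. Luminescence tracked at 0, 8, 16, 24, 32 and 40 h of exposure.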
The nature of assay [19]: A CellTox Green Cytotoxicity Assay to monitor cytotoxicity in HEK293 cells - 40 hour (AID 1224871). Further: nearly all actives have a fitted effect of over 45% in size. Further: potency means the concentration at half of the fitted maximal effect. In short, it runs like this:
as §2

The nature of assay [20]: qHTS RealTime-Glo MT Cell Viability Assay in HEK293 cells - 16 hour (AID 1224872). Further: nearly all actives have a fitted effect of over 50% in size. Further: potency means the concentration at half of the fitted maximal effect. An outline of the steps:
as §1

“And” between values parts separate entries of the source, which are not always exact repeats. Equal values may be shown once. Results filed as inconclusive are left out. The source holds several records for some structures; these can differ, active in one and inactive in another. The source made the active and inactive calls. Unless noted, the call rests on the fitted dose curve; in most records, active means well fitted curve in the direction sought with a large enough effect in the repeat runs; inconclusive means weak or mixed curves; inactive means no such curve, though single readings can be large; an effect the other way counts as inactive or inconclusive. Starred links: 1 amine or outer side, 2 acyl side, 3 side chain; linkers in the order of their positions; H or OH if unused. Positions of bridges follow the written chain, without caps; N, C: chain ends. Non-standard residues stand in square brackets, D forms with d. Residues, ends and D or L forms follow the SMILES beside them. Chains are numbered I, II in the order given. Actinocin(9to1) = Cc1c2oc3c(C)ccc(C(=O)[*:1])c3nc-2c(C(=O)[*:2])c(N)c1=O; NMeV = CN[C@H](C(=O)O)C(C)C; Sar = CNCC(=O)O

This is an account of results in PubChem BioAssay (Tox21).
On the % scale 0 is the no-effect control and ±100 the full control effect.

Chain of Nuclear receptor subfamily 1 group I member 3 (Homo sapiens) (Q14994 whole entry, looked up): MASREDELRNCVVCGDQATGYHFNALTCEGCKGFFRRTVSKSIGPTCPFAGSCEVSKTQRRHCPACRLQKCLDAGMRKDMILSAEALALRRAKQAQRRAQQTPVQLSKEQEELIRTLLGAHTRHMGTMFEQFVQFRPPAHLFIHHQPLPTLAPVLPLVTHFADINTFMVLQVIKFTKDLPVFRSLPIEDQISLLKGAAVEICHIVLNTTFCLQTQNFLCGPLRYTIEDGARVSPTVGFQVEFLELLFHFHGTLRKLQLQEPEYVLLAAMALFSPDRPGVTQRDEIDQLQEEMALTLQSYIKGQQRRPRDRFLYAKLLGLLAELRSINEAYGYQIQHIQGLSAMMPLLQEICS

Take `Cc1cccc(O)c1C`: the Potency result in assay [1], in assay [2], in [3], in assay [4], in assay [5] and in assay [6] was “inactive” in each case. Moreover, the Potency result in [7], in assay [8], in assay [9], in assay [10], in [11] and in assay [12] was “inactive” in each case. For the same compound, the Potency entry in [13], in assay [15], in assay [16], in [17], in assay [18] and in [19] was “inactive” in each case. Also, in assay [20], the Potency entry is “inactive”. Further, the activity change, positive = activation in assay [14] (at 92.4 µM (top of the series)) was 0.54% (inactive) and 10.2% (inactive).
With `O=C(OCc1ccccc1)c1ccc(O)cc1`, the Potency entry in assay [1], in assay [2], in [3], in [4], in assay [5] and in assay [8] was “inactive” each time. The Potency entry in assay [9], in assay [10], in assay [11], in [15], in assay [16] and in [17] was “inactive” in each case. Also, the Potency entry in assay [18], in assay [19] and in assay [20] was “inactive” each time.
`CCC(C)(Oc1ccc(C2(c3ccc(OC(C)(CC)C(=O)O)cc3)CCCCC2)cc1)C(=O)O` (stereo not drawn): the Potency result in [1], in [2], in assay [3], in assay [4], in [5] and in assay [6] was “inactive” throughout. The Potency result in assay [7], in assay [8], in assay [9], in [10], in assay [11] and in assay [12] was “inactive” each time. Further, the Potency result in assay [13], in assay [15], in assay [16], in [17], in assay [18] and in [19] was “inactive” in each case. For the same compound, in [20], the Potency result is “inactive”. In assay [14] (at 42.5 µM (top of the series)), the activity change, positive = activation is 9.22% (inactive).
Regarding `Cc1c2oc3c(C)ccc(C(=O)N[C@@H]4C(=O)N[C@H](C(C)C)C(=O)N5CCC[C@H]5C(=O)N(C)CC(=O)N(C)[C@@H](C(C)C)C(=O)O[C@@H]4C)c3nc-2c(C(=O)N[C@@H]2C(=O)N[C@H](C(C)C)C(=O)N3CCC[C@H]3C(=O)N(C)CC(=O)N(C)[C@@H](C(C)C)C(=O)O[C@@H]2C)c(N)c1=O` (I: T[dV]P[Sar][NMeV] / II: T[dV]P[Sar][NMeV]; ester I:1-I:C, II:1-II:C; linker I:N-II:N via Actinocin(9to1)), the Potency in [1] is 13.3 nM (active); in [2], 7.5 nM (active) and 33.5 nM (active); in [3], 1 nM (active); in assay [5], 266 nM (active); in assay [10], 1100 nM (active); in assay [15] it was 8.47 µM (active) and 2.68 µM (active). In addition, the Potency in assay [16] is 12 nM (active) and 21.3 nM (active); in assay [20], 33.7 nM (active) and 120 nM (active). For the same compound, the Potency entry in assay [4], in assay [9], in [12], in [17] and in [19] was “inactive” in each case.
Take `Cc1cccc2n[nH]nc12`: the Potency result in assay [1], in assay [2], in [3], in assay [4], in assay [5] and in assay [6] was “inactive” each time. Besides, the Potency result in assay [7], in assay [8], in [9], in [10], in [12] and in [13] was “inactive” in each case. For the same compound, the Potency result in assay [15], in assay [17], in assay [18], in assay [19] and in assay [20] was “inactive” each time. Further, in assay [14] (at 92.4 µM (top of the series)), the activity change, positive = activation was 7.89% (inactive) and -7.83% (inactive).
Regarding `CCc1cc(C(C)(C)C)c(O)c(C(C)(C)C)c1`, the Potency result in assay [1], in assay [2], in assay [3], in assay [5], in [8] and in assay [9] was “inactive” throughout. Besides, the Potency result in assay [15], in assay [16], in assay [17], in assay [18] and in assay [20] was “inactive” throughout. Also, the Potency result in assay [4] was “inactive and 12.2 µM (active)”; in [19] it was 21900 nM (active).
For the compound `CCCNC(C)C(=O)Nc1ccccc1C` (stereo not drawn), the Potency entry in assay [1], in [2], in assay [3], in assay [4], in assay [5] and in [8] was “inactive” throughout. Besides, the Potency entry in [9], in [10], in [12], in assay [15], in assay [17] and in assay [18] was “inactive” each time. In addition, the Potency entry in assay [19] and in assay [20] was “inactive” each time.
